“And” between values parts separate entries of the source, which are not always exact repeats. Equal entries are not always repeated. Inconclusive results are not listed. The source made the active and inactive calls. Unless noted, the call rests on the fitted dose curve; in most records, active means well fitted curve in the direction sought with a large enough effect; inconclusive means small, poorly fitted or top-dose-only effect, or another doubt; inactive means no such curve, though single readings can be large; an effect the other way counts as inactive or inconclusive.

Assay [1] deals with alpha-glucosidase (Oryza sativa, rice) (UniProt Q653V4). Put plainly: Counterscreen for Glucocerebrosidase Inhibitors: qHTS Assay for Rice alpha-Glucosidase at pH 5.0 (AID 997).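 Further: 0% = full activity with enzyme and -100% = basal without enzyme.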 Summed up: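 Rice alpha-glucosidase (4 nM final) with 400 uM 4-methylumbelliferyl-alpha-D-glucopyranoside in citrate buffer pH 5.0, 20 min at room temperature, stopped at pH 10; fluorescence 365/440 nm, compounds 0.7 nM–77 uM, AC50 from Hill fits.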
Background: The purpose of a counterscreen is to sort out artefacts and off-target activity.

The nature of assay [2]: Validation of Assay for Modulators of Lamin A Splicing (AID 1459; active means well fitted curve in the direction sought with a large enough effect in the signal ratio; the % refers to the signal ratio;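 further: cells exposed to compound for two days before reading; 0% is about no effect; ratio rise marks activators and ratio drop marks inhibitors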). The gist of the method: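 HeLa S3 lamin A-EGFP/DsRed2 stable clone, 600 cells/well, Opti-MEM 2% FBS; compounds by pin tool; 48 hrs, 37 °C/5% CO2; Acumen 488 nm scan, objects 10-100 um; GFP/RFP intensity ratio.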
Assay [3] is described as follows: qHTS Assay for Lipid Storage Modulators (AID 1519; calls by dose curve; on activity change, negative = inhibition: on the % scale 0 is the no-effect control and ±100 the full control effect). The following applies: Drosophila S3 cells, BODIPY lipid droplet/cell ratio, laser cytometry, cells loaded with oleic acid; for activity change, negative = inhibition: at 57.5 µM (top of the series). The gist of the method: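 Cells seeded at 5,000 per well were treated with compounds over a concentration series and loaded with oleic acid (400 uM, as added). Lipid droplet fluorescence (488 nm excitation, 500-530 nm channel) was read by laser-scanning cytometry and normalized to 20 uM Triacsin C.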
Background: qHTS replaces the single test concentration by a dilution series.

Assay [4] deals with DNA repair nuclease/redox regulator APEX1 (Homo sapiens) (UniProt P27695). Put plainly: qHTS Validation Assay for Inhibitors of the Human Apurinic/apyrimidinic Endonuclease 1 (APE1) (AID 1705; further: potency means the concentration at half of the fitted maximal effect;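 on activity change, negative = inhibition: TAMRA fluorescence gain over two minutes as APE1 cuts a quenched THF abasic duplex; on the % scale 0 is the no-effect control and ±100 the full control effect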). The gist of the method: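 qHTS, 1536-well. APE1 + cpd 15 min RT → 50 nM TAMRA/BHQ-2 THF-abasic dsDNA substrate → kinetic fluorescence, 3 reads/60 s; delta(read3−read1) = reaction progress. No-enzyme buffer = negative control.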
Chain of DNA repair nuclease/redox regulator APEX1 (Homo sapiens) (P27695 whole entry, looked up): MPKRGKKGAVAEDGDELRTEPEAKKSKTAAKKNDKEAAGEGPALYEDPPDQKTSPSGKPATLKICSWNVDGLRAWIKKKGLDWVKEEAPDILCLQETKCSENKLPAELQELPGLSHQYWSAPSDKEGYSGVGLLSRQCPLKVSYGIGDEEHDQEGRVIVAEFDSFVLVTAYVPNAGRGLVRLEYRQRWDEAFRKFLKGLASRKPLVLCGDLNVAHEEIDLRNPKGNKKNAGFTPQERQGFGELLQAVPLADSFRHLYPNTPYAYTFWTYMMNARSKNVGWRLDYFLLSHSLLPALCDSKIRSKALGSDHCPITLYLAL

The nature of assay [5]: Counterscreen for APE1 Inhibitors: Fluorescent Dye Displacement Validation Assay (AID 1707).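 Further: plate controls were ThO with dsDNA and no compound for no effect and ThO without dsDNA for full effect.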 The gist of the method: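 Assay buffer: Tris-HCl pH7.5 with 50mM NaCl, 2 mM MgCl2, 0.01% Tween-20. Dye 250 nM, duplex 50 nM final. Readout: decrease in ThO endpoint fluorescence, 480 nm excitation, 540 nm emission.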
The target of assay [6] is Endonuclease 4 (Escherichia coli (strain K12)) (UniProt P0A6C1). Put plainly: Counterscreen for APE1 Inhibitors: qHTS Validation Assay for Inhibitors of Endonuclease IV (AID 1708). Further: on the % scale 0 is the no-effect control and ±100 the full control effect. Summed up:
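Concentration-response counterscreen run identically to the APE1 assay: 15 min room-temperature preincubation of 2 nM enzyme with compound, reaction started with 50 nM quenched abasic DNA, progress taken from kinetic fluorescence.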

Assay [7] in a line: qHTS for differential inhibitors of proliferation of Plasmodium falciparum line 3D7 (AID 1876). Further: potency means the concentration at half of the fitted maximal effect.
Assay [8] in a line: qHTS for differential inhibitors of proliferation of Plasmodium falciparum line W2 (AID 1883).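 Further: parasites grown with compound for 72 h before lysis and staining.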 Further: potency means the concentration at half of the fitted maximal effect.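 On activity change, negative = inhibition: 0% = vehicle wells and -100% = control inhibitor wells.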 The settings on record: Potency: Plasmodium falciparum W2 proliferation inhibition.
The nature of assay [9]: qHTS for differential inhibitors of proliferation of Plasmodium falciparum line HB3 (AID 1886).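 Further: parasites grown with compound for 72 h before SYBR Green readout.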 Further: potency means the concentration at half of the fitted maximal effect.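 On activity change, negative = inhibition: plate controls were vehicle for no effect and reference inhibitor for full effect.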 The settings on record: Potency: Plasmodium falciparum HB3 proliferation inhibition.
Assay [10] addresses ATP-dependent DNA helicase Q1 (Homo sapiens) (UniProt P46063). Put plainly: qHTS Validation Assay for Inhibitors of RecQ-Like Dna Helicase 1 (RECQ1) (AID 2353). Further: potency means the concentration at half of the fitted maximal effect.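 On activity change, negative = inhibition: plate controls were DMSO vehicle for no effect and enzyme-free control for full effect.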 The gist of the method: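 50 nM RECQ1T1 preincubated 15 min with compound in Tris pH 8.0 buffer with MgCl2, DTT, Tween-20 and 2.5 ug/ml poly(dI-dC); started with 200 nM TAMRA/BHQ-2 forked duplex and 2 mM ATP. Unwinding read as fluorescence (525/598 nm), two reads 2 h apart.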

Assay [11] addresses RecQ-like DNA helicase BLM (Homo sapiens) (UniProt P54132). Put plainly: qHTS Validation Assay for Inhibitors of Bloom's syndrome helicase (BLM) (AID 2364). Further: potency means the concentration at half of the fitted maximal effect.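 On activity change, negative = inhibition: plate controls were DMSO vehicle for no effect and enzyme-free control for full effect.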 Summed up: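 BLM 50 nM in 25 mM Tris-HCl pH 8.0, 5 mM NaCl, 2 mM MgCl2, 1 mM DTT, 0.01% Tween-20, 2.5 ug/ml poly(dI-dC); 15 min cpd preinc, RT. Start: 200 nM forked DNA + 2 mM ATP (final). TAMRA read, 2 reads 2 h apart.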

A short description of assay [12]: qHTS for differential inhibitors of proliferation of Plasmodium falciparum line 7G8 (AID 1815).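 Further: parasite growth measured after three days of incubation.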 Further: potency means the concentration at half of the fitted maximal effect.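 On activity change, negative = inhibition: plate controls were vehicle wells for no effect and reference inhibitor wells for full effect.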
The nature of assay [13]: qHTS for differential inhibitors of proliferation of Plasmodium falciparum line GB4 (AID 1816).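 Further: parasite growth measured after 72 h incubation.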 Further: potency means the concentration at half of the fitted maximal effect.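 On activity change, negative = inhibition: 0% = vehicle DMSO and -100% = reference inhibitor.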 The settings on record: Potency: Plasmodium falciparum GB4 proliferation inhibition.
Assay [14] in a line: qHTS for differential inhibitors of proliferation of Plasmodium falciparum line D10 (AID 1877).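 Further: parasites grown with compound for 72 h before DNA staining.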 Further: potency means the concentration at half of the fitted maximal effect.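 On activity change, negative = inhibition: plate controls were vehicle wells for no effect and reference inhibitor wells for full effect.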
The nature of assay [15]: qHTS for differential inhibitors of proliferation of Plasmodium falciparum line Dd2 (AID 1882). Further: nearly all actives have a fitted effect of over 65% in size. Further: potency means the concentration at half of the fitted maximal effect.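 On activity change, negative = inhibition: plate controls were DMSO vehicle for no effect and 0.29 µM artemisinin for full effect.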 The settings on record: Potency: Plasmodium falciparum Dd2 proliferation inhibition. The gist of the method:
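Dd2-infected erythrocytes (0.3% parasitemia, 2.5% hematocrit final) incubated with compound 72 h at 37 C, 5% CO2; lysed with saponin/Triton buffer containing SYBR Green I, incubated overnight in the dark, then read by fluorescence (485/535 nm). Normalized to 0.29 uM artemisinin and DMSO.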

For assay [16], the target named is Ferritin light chain (Equus caballus) (UniProt P02791). Put plainly: qHTS Validation Assay for Identification of Novel General Anesthetics (AID 2323). Further: on the % scale 0 is the no-effect control and ±100 the full control effect. The gist of the method: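 Fluorescence at 535 nm (excitation 380 nm) reported loss of 1-AMA binding to horse-spleen apoferritin (10 uM) in PBS with 50% saturated 1-aminoanthracene, after 10 min room-temperature incubation with compound; values from Hill fits of normalized response.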
Chain of Ferritin light chain (Equus caballus) (P02791 2-175 limits assumed): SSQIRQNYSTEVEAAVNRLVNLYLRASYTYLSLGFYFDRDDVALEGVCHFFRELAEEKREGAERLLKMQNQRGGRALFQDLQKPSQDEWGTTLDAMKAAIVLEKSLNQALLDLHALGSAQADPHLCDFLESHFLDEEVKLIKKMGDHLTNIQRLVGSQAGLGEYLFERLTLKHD

A short description of assay [17]: qHTS Assay for Modulators of Human Peripheral Myelin Protein 22 (PMP22) Expression/Activity (AID 1967; active means well fitted curve in the direction sought with a large enough effect in the signal ratio; the % refers to the signal ratio;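 further: 0% = untreated cells and 100% end not stated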). Summed up: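 Luminescence ratio of Pmp22 promoter-driven green luciferase to EF-alpha-driven red luciferase, in engineered mouse MSC80 Schwann cells, served as read-out. Compounds were incubated 24h; untreated cells defined 0% Activity; curves were classified by r2, magnitude and activity.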

Setting [18] is: measured here: cell count channel max response.
Setting [19] is: measured here: lipid channel max response.

Chain of ATP-dependent DNA helicase Q1 (Homo sapiens) (P46063 whole entry, looked up): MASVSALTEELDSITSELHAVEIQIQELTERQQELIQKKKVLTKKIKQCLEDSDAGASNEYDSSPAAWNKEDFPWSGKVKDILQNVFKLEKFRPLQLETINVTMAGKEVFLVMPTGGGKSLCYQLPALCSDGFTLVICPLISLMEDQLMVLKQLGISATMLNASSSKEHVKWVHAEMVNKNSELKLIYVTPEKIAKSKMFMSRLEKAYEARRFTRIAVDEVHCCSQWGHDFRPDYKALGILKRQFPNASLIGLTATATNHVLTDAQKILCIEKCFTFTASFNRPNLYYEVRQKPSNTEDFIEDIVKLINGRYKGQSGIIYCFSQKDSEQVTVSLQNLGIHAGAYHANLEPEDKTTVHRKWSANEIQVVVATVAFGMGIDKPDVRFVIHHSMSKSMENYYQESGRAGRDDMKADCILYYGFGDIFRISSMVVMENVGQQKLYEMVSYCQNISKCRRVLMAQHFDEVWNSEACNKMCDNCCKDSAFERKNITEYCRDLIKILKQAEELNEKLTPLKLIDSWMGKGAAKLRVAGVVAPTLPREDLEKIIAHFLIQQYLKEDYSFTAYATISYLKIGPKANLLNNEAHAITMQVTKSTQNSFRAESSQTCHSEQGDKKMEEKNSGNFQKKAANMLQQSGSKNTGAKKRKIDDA
Chain of RecQ-like DNA helicase BLM (Homo sapiens) (P54132 whole entry, looked up): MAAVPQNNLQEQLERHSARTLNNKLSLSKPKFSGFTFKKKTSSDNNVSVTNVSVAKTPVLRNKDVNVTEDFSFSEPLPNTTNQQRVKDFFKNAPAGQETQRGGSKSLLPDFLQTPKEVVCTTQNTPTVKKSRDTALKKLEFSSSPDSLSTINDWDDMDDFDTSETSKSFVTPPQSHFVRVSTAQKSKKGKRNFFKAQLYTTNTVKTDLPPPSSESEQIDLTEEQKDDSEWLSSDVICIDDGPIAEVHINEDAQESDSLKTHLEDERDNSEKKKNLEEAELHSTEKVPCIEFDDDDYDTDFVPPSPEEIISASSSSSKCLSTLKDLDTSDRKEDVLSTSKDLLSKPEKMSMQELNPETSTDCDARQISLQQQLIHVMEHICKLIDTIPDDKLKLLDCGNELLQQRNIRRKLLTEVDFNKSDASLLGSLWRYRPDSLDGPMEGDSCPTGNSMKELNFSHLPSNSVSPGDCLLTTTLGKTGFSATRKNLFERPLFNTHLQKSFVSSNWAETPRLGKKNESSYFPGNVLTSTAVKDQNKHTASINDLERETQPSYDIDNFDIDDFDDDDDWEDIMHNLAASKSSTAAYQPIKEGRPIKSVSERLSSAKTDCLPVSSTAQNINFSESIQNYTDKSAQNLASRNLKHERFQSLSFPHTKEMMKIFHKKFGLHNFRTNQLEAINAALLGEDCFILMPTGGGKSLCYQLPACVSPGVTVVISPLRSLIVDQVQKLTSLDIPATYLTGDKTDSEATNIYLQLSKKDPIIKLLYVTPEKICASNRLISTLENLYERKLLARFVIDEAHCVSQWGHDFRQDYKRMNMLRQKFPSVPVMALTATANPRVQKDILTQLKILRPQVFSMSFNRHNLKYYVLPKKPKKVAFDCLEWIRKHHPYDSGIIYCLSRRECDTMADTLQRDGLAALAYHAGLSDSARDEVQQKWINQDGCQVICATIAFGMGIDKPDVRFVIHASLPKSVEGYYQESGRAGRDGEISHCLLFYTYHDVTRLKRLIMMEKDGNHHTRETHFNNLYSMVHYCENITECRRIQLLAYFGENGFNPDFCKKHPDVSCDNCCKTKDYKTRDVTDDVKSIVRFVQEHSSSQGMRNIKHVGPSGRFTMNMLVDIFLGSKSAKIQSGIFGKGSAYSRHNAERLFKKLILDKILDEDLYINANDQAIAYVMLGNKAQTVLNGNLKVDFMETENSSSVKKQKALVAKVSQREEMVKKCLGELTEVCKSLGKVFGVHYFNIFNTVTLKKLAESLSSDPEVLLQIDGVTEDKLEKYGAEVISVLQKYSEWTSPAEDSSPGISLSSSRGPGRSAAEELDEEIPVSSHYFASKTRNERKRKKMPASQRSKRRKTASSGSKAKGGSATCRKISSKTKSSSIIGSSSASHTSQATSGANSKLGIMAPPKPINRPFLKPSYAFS

Consider `N#C/C(=C\c1ccc(O)c(O)c1)C(=O)c1ccc(O)c(O)c1`, for which the call in assay [1] and in assay [2] was inactive. Further, in [3], the activity change, negative = inhibition was -0.353% (inactive). In addition, the values for the max response in [3] (setting [18]) and in assay [3] (setting [19]) were 19.5% and 19.3%, respectively. The Potency in assay [4] is 0.282 µM (active); in [7], 10 µM (active); in [8] it was 12.6 µM (active); in [9], 12.6 µM (active); in assay [10] it was 0.282 µM (active); in assay [11] it was 8.91 µM (active). The Potency entry in [5] and in [6] was “inactive” each time.
For the compound `OC[C@H]1O[C@@H](n2cnc3c(NC4CCCCC4)ncnc32)[C@H](O)[C@@H]1O`, the compound was called inactive in assay [2]. Also, the Potency entry in [4], in assay [5], in assay [6], in assay [12], in assay [13] and in assay [7] was “inactive” in each case. Besides, the Potency result in assay [14], in [15], in assay [9], in [16], in assay [10] and in assay [11] was “inactive” each time.
Regarding `Cn1c(=O)c2[nH]c(-c3ccccc3)nc2n(C)c1=O`, the outcome in assay [1], in assay [2] and in assay [17] was inactive. For the same compound, the activity change, negative = inhibition in assay [3] was 1.32% (inactive). For the same compound, the results for the max response in assay [3] (setting [18]) and in [3] (setting [19]) were 63.6% and 55.6%, respectively. Also, the Potency entry in assay [5], in [6], in [12], in assay [13], in assay [7] and in assay [14] was “inactive” each time. The Potency entry in assay [15], in assay [9], in assay [16] and in assay [10] was “inactive” throughout.
Regarding `O=C(/C=C/c1ccc(O)cc1)c1ccc(O)cc1O`, the result in assay [2] was inactive. The activity change, negative = inhibition in assay [3] is 6.63% (inactive) and 0.947% (inactive). The max response in assay [3] (setting [18]) was 1.72% and 46.2%; in assay [3] (setting [19]), 5.97% and 48.5%. For the same compound, the Potency result in assay [5], in assay [16] and in [10] was “inactive” in each case. In addition, the Potency in [12] was 10 µM (active); in assay [13] it was 7.94 µM (active); in [14], 12.6 µM (active); in [8], 10 µM (active); in assay [9] it was 12.6 µM (active).
As to `NC(=O)C(=O)O`, the compound was called inactive in assay [1], in assay [2] and in assay [17]. Also, the Potency entry in assay [4], in assay [5], in assay [6], in assay [12], in assay [13] and in assay [7] was “inactive” each time. The Potency result in assay [14], in assay [15], in assay [8], in assay [9], in assay [16] and in [10] was “inactive” throughout.
With `Oc1ccc(C2CNCc3sccc32)cc1O` (stereo not drawn), the compound was called inactive in [2]. The activity change, negative = inhibition in [3] was -2.2% (inactive). Further, the max response in assay [3] (setting [18]) was found to be 25.9%; in assay [3] (setting [19]) it was 25.8%. The Potency entry in assay [4], in [5], in assay [6] and in assay [10] was “inactive” throughout. Also, the Potency in assay [12] is 8.91 µM (active); in assay [13] it was 12.6 µM (active); in assay [14], 11.2 µM (active); in assay [15], 8.91 µM (active); in [8], 11.2 µM (active); in assay [9], 11.2 µM (active).
For `O=C(O)CNC(=O)C(CS)Cc1ccccc1` (stereo not drawn), the result in assay [2] and in assay [17] was inactive. Also, the activity change, negative = inhibition in assay [3] is 0.149% (inactive). The max response is -2.09% in assay [3] (setting [18]) and -2.71% in [3] (setting [19]). Moreover, the Potency result in assay [4], in assay [5], in [6], in assay [12], in assay [13] and in assay [7] was “inactive” throughout. The Potency result in assay [14], in [15], in assay [8], in assay [9], in assay [16] and in assay [10] was “inactive” throughout.
Turning to `O=c1[nH]c2cc(C(F)(F)F)ccc2n1-c1cc(C(F)(F)F)ccc1O`, in assay [2], the compound was classed as inactive. Further, the activity change, negative = inhibition in [3] is -0.787% (inactive). The max response in assay [3] (setting [18]) was 34.5%; in [3] (setting [19]) it was 34%. The Potency entry in assay [4], in [5] and in assay [10] was “inactive” throughout. Further, the Potency in assay [12] is 4.47 µM (active); in assay [13] it was 3.98 µM (active); in assay [14], 10 µM (active); in assay [15], 8.91 µM (active); in [8], 7.08 µM (active); in assay [9], 12.6 µM (active).

Values taken from PubChem BioAssay (NCATS).
